# HTT aggregate: qHTS Multiplex Assay to Identify Dual Action Probes in a Cell Model of Huntington: Aggregate Formation (GFP). PC12 HttQ103-GFP aggregates, Acumen cytometry, 40 h. Potency, µM (highest dose often 46.1 µM), inactives show top-dose activity change, negative = inhibition, usual class: inhibitors. 220,000 compounds, 1.1% hits; further: potency means the concentration at half of the fitted maximal effect; on the % scale 0 is the no-effect control and ±100 the full control effect; nearly all actives have a fitted effect of over 60% in size
#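 Quantitative HTS on tebufenozide-induced (100 nM) PC12 cells stably expressing polyQ103 Huntingtin exon 1–GFP. Reduction of bright GFP aggregates, detected by laser scanning cytometry after lysis, identified actives across the titration.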
# PNC assembly inh: High Content Assay for Compounds that inhibit the Assembly of the Perinucleolar Compartment; activity change (PNC), negative = inhibition, % at 10 µM; 140,000 compounds, 3.1% hits; PC3M PTB-GFP, PNC prevalence imaging, 16 h; hits give low values; AID 2417, 2010;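 active means readout at or below -70, meaning at least 70% loss of cells showing the perinucleolar compartment, a nuclear body marking cancer cells; inconclusive means readout between -30 and a set limit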;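 further: plate controls were DMSO wells for no effect and camptothecin positive control wells for full effect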
#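 Read-out is percentage of cells bearing a perinucleolar compartment, from automated 20x imaging of fixed, Hoechst-stained PC3M PTB-GFP cells. Cells were seeded 4 h, then exposed 16 h to compound (23 nl of library stock) in duplicate plates.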
# HTT ATP protect: qHTS Multiplex Assay to Identify Dual Action Probes in a Cell Model of Huntington: Cytoprotection (ATP) | PC12 HTT-Q103 induced, cytoprotection, ATP luminescence, 40 h | Potency, µM (doses to about 56.4 µM), for inactives: cytoprotection (ATP increase), most hits filed as activators | 230,000 compounds, 0.14% hits; further: potency means the concentration at half of the fitted maximal effect; % of control where 0% means no effect; nearly all actives have a fitted effect of over 45% in size
#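 Rat PC12, Q103 Htt exon1-GFP fusion, ecdysone promoter; tebufenozide inducer 100 nM final; compound titration; qHTS, 1500 cells/well; ATPlite luminescent read.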
# Starred values were filed as active, the others as inactive; ? = inconclusive; / = no result given; [ ] = dose if it differs, or a comment. The sample as a whole holds a higher share of hits than the screen did. Unless noted, the call rests on the fitted dose curve; in most records, active means well fitted curve in the direction sought with a large enough effect; inconclusive means small, poorly fitted or top-dose-only effect, or another doubt; inactive means no such curve, though single readings can be large; an effect the other way counts as inactive or inconclusive.
SMILES,HTT aggregate,PNC assembly inh,HTT ATP protect
CC(C)c1ccc2nc(N)sc2c1,-0.7%,/,-115.1%
Cc1nc(N2CCN(Cc3ccccc3)CC2)nc2c1C(=O)CCC2,?,12.0,-15.1%[0.074 µM]
NNC(=O)CNC(=O)C12CC3CC(CC(C3)C1)C2,-1.4%,/,-6.9%[10 µM]
COc1ccc2c(CC(=O)OCC(=O)c3ccc(F)cc3)coc2c1,8.1%,?,-12.6%[10 µM]
NC(=O)n1c(O)c(C(=O)c2cccs2)c2cc(Cl)ccc21,11.2µM*,/,/
CCC(C)/C(C)=N/NC(=O)C1COc2ccccc2O1 (centres undefined),10.3%,7.3,-1.0%[10 µM]
NCCc1nnc(SCc2c(Cl)cccc2Cl)o1,2.5%[9.22 µM],/,11.4%[10 µM]
CCCNC(=O)c1ccc(CN2CCc3ccccc3C2)cc1,5.8%,-20.8,22.6%[10 µM]
O=C1C=C(NCCN2CCOCC2)C(=O)c2cnccc21,?,-82.3*,/
COc1ccc(-c2c3c(=O)n(C)c(=O)n(C)c3cn2-c2ccccc2)cc1,?,-90.9*,-13.9%[10 µM]
Cc1cc2nc(N)sc2cc1C,1.0%,-90.9*,-44.5%
c1ccc(C(c2ccccc2)N2CCN(Cc3nnnn3C3CCCC3)CC2)cc1,?,-82.0*,-9.0%[10 µM]
Cc1cccc(Nc2ccc([N+](=O)[O-])cc2C(=O)O)c1,-14.1%,-22.2,-3.9%[10 µM]
CC(NC(=O)/C(C#N)=C/c1ccco1)c1ccccc1 (centres undefined),30.1%[9.22 µM],/,20.5%[10 µM]
COc1ccc(NC(=S)N(CCCN2CCCCC2)Cc2cccs2)cc1,8.2%,-105.0*,1.3%[10 µM]
COc1ccc2cc(/C=N/NC(=O)c3ccc(CN(c4ccc(C)c(C)c4)S(C)(=O)=O)cc3)c(Cl)nc2c1,-15.1%,17.8,5.5%[1.9 µM]
COc1ccc(CNC(=O)CSCc2cnn(-c3ccccc3)c2-n2cccc2)cc1,-19.2%,15.7,-15.5%
C=C(C)CN1CCN(c2c(CCC#N)c(C)c(C#N)c3nc4ccccc4n23)CC1,0.5%,28.9,-1.4%[10 µM]
Cc1c(/C=N/NC(=O)c2cccnc2)c2ccccc2n1Cc1ccccc1,10µM*,/,4.8%[10 µM]
Cc1ccc2cccc(OC(=O)/C=C\c3ccccc3)c2n1,9.6%[9.22 µM],/,3.16µM*
CCc1nnc(NC(=O)c2ccc(S(=O)(=O)N(CC(C)C)CC(C)C)cc2)o1,11.8%,?,-19.5%[10 µM]
COc1ccc(/C=C/c2c([N+](=O)[O-])c(=O)n(C)c(=O)n2C)cc1,-19.5%,/,?
CC1CC(C)CN(CC(=O)Nc2ccc3c(c2)OCCO3)C1 (centres undefined),-8.8%,43.4,-16.0%
COc1ccc(N2CCN(C(=O)CCS(=O)(=O)c3ccc(OC)cc3)CC2)cc1,4.2%,/,-8.8%
CC(C)OC(=O)n1c(=S)oc2ccccc21,5.3%[9.22 µM],-3.7,7.5%
SMILES,HTT aggregate,PNC assembly inh,HTT ATP protect
COc1ccc(-n2c(=S)[nH]c3cc(C(=O)NCCCN4CCCC4=O)ccc3c2=O)cc1,-10.3%,-3.5,17.4%
O=C1OC2(c3ccc(O)cc3Oc3cc(O)ccc32)c2ccccc21,/,/,-45.4%
CCOC(=O)C1CCN(C(=O)CSc2ccc(Br)cc2)CC1,7.3%[9.22 µM],/,-32.4%
CCOC(=O)c1sc(/N=C/c2c(C)[nH]n(-c3ccccc3)c2=O)c(C#N)c1C,8.8%,-112.1*,-4.3%
COc1cc(/C=N/N2CCOCC2)ccc1OCc1ccccc1,-0.7%,/,-63.1%
COc1ccc(NC2=C(Cl)C(=O)N(CCc3ccccc3)C2=O)c(OC)c1,?,37.2,4.7%[10 µM]
COc1ccc(-n2c(CCC(=O)O)ccc2-c2ccccc2)cc1,5.4%[9.22 µM],/,-3.8%[10 µM]
Cc1nnc(SC(C)C(=O)Nc2ncc(Cl)cc2Cl)n1Cc1ccccc1 (centres undefined),2.2%,-3.8,-8.5%
CC(C)(C)c1cc[n+](C2=C([O-])c3ccccc3C(=O)/C2=N\S(=O)(=O)c2cccs2)cc1,-6.6%[9.22 µM],/,-13.6%[10 µM]
CCC(C)Oc1cccc(C(=O)Nc2ccccc2N2CCOCC2)c1 (centres undefined),-0.8%,-86.8*,-20.8%
CCOC(=O)c1c(C)n(-c2ccc(C)cc2)c2c(CC(C)=O)c(Br)c(OC)c(O)c12,-2.8%,35.2,-45.9%
CC(NC(=O)CSc1ccccc1C(=O)O)C1CC2CCC1C2 (centres undefined),-2.3%,/,-0.3%
COc1ccc(C2C=C(c3ccc(C)cc3)Nc3ncnn32)cc1 (centres undefined),-7.4%,2.8,-14.6%
CC(C)(C)c1ccc2c(c1)N(CC(=O)O)C(=O)CO2,2.4%,7.5,-12.5%
CCOc1cc2[nH]c(=S)n(CCCN3CCOCC3)c(=O)c2cc1OCC,-18.3%,?,-19.6%[0.074 µM]
Cc1noc(C)c1C(=O)N1CCN(CCc2ccccc2)CC1,-8.7%,-102.2*,-15.4%[0.074 µM]
CC1CCN(c2ncnc3ccccc23)CC1,22.4µM*,243.1,24.2%[10 µM]
O=C(CSc1nncs1)Nc1ccc2c(c1)OCCO2,29.4%[1.84 µM],10.5,10.2%
Clc1ccc(N2COC3c4cccc5cccc(c45)C32)cc1 (centres undefined),-10.0%,-100.0*,16.6%[10 µM]
O=C(O)C/C(=C\c1ccco1)C(=O)O,/,/,1.6%[10 µM]
NC(=O)NCc1cccnc1,-5.2%[9.22 µM],/,25.3%[10 µM]
Cc1ccc(S(=O)(=O)Nc2cccnc2)cc1,8.2%,78.4,-1.8%
c1cc2[nH]snc2c2nc(C3CC3)nc12,11.2µM*,-13.0,9.5%
CCn1ncc(CNC(=O)c2cccc([N+](=O)[O-])c2)c1C,-12.3%,-91.6*,-36.8%[10 µM]
COc1ccc(CCNC(=O)CSc2nnc(Cc3csc(N)n3)n2C)cc1OC,3.9%,-94.9*,-10.6%
SMILES,HTT aggregate,PNC assembly inh,HTT ATP protect
CCc1ccc(OCCCC(=O)NCc2ccccc2)cc1,-19.3%,13.5,-30.8%[10 µM]
COc1ccc(NC(=O)c2ccc3ccccc3c2)cc1NS(=O)(=O)c1ccc(F)cc1,5.1%,33.1,8.1%[10 µM]
COn1c(SC(C)C)nc2ccccc2c1=O,5.9%,18.8,-8.2%
Cc1cccc(NC(=O)c2cc(NC(=O)C3CCCCC3C(=O)O)ccc2Cl)n1 (centres undefined),-14.8%,?,-13.3%[0.074 µM]
CC(C(=O)NCCC1=CCCCC1)N1C(=O)c2ccccc2C1=O (centres undefined),5.62µM*,27.5,-60.5%[10 µM]
Cc1cc(NNC(=O)c2cccc(C(F)(F)F)c2)nc2c1c(C)nn2C,-9.6%[9.22 µM],/,3.6%[10 µM]
COc1ccccc1CNc1nc(-c2ccccc2CN(C)C)nc2ccccc12,/,/,-92.8%
CC1=C(C(=O)OC(C)C)C(c2ccc(C)o2)NC(=O)N1 (centres undefined),2.3%,-9.0,-16.4%[10 µM]
CCOc1ccc(-n2c(=S)sc3c(=O)[nH]c(SCC(=O)NC(C)CC)nc32)cc1 (centres undefined),-19.4%[9.22 µM],-82.9*,-19.6%
COCC(=O)NC1CCN(S(=O)(=O)c2ccc(C(=O)O)cc2)CC1,1.3%,-121.8*,14.3%[10 µM]
CCOC(=O)C1=C(C)NC(=O)NC1c1cccs1 (centres undefined),4.4%[9.22 µM],/,21.6%[10 µM]

# Bioassay records from PubChem.
